# The panel holds about 79,000 compounds, 15% with a hit somewhere; the sample as a whole holds those more often. Activity calls are given as the source filed them. No stated cut-off is given here; in the data, active means growth inhibition above about 70%; inactive means the rest.
# Assay: NCI Yeast Anticancer Drug Screen. Data for the rad50 strain (AID 155);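 further: 0% = growth of vehicle-only cultures of the same strain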
# Conditions: S. cerevisiae rad50 strain growth inhibition; at 50.0 µM; stronger effect = higher value
# Outline: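 Genetically altered yeast (DNA repair pathway); compound treatment; growth inhibition vs vehicle ctrl.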
row,SMILES,growth inhibition
1,CCN(CC)CC[n+]1ccc2c(C)c3[nH]c4ccc(O)cc4c3c(C)c2c1,95% (active)
2,O=[n+]1c2ccc(Cl)cc2n([O-])c2ccc(Cl)cc21,-5.4% (inactive)
3,CCOP(=O)(OCC)C(Cc1ccccc1)N=C(c1ccccc1)c1ccccc1 (centres undefined),98.6% (active)
4,CC[C@@]1(O)C(=O)OCc2c1cc1n(c2=O)Cc2cc3c(N)cccc3nc2-1,88% (active)
5,COC1C=COC2(C)Oc3c(C)c(O)c4c(c3C2=O)/C(=N/C2CCC(O)OC2C)C=C(NC(=O)/C(C)=C\C(=O)C2CC2C(O)C(C)C(O)C(C)C(OC(C)=O)C1C)C4=O (centres undefined),9.3% (inactive)
6,COc1cc2c(c(OC)c1OC)-c1c(cc3c(c1OC)OCO3)CC(C)C(C)(O)C2OC(=O)c1ccccc1 (centres undefined),71.2% (active)
7,O=c1ssc2ncccc12,97.1% (active)
8,O=C1C2C(C(=O)N1c1ccc(OCc3ccccc3)cc1)C1c3ccccc3C2C2CCCCN21 (centres undefined),80.8% (active)
9,COc1ccc(-c2cn(-c3ccc(I)cc3)c3ncnc(N)c23)cc1,14.8% (inactive)
10,CCOC(=O)C(NC(=O)c1ccccc1)(N1CCN(c2cc3c(cc2F)c(=O)c(C(=O)O)cn3C2CC2)CC1)C(F)(F)F (centres undefined),74.6% (active)
11,C/C(=N\O)C1CC2C=C(C#N)C1N(Cc1ccccc1)C2 (centres undefined),8.05% (inactive)
12,CC/C(=C(\c1ccccc1)c1ccc(OCCN(C)C)cc1)c1ccccc1,90% (active)
13,COc1ccccc1N=NC(C(=O)c1ccccc1)C(=O)c1ccccc1,93.4% (active)
14,CC(O)C(O)C(O)C(/C=N\Nc1ccccc1)=N/Nc1ccccc1 (centres undefined),97.8% (active)
15,COc1ccc(/C=C2\SC(=S)N(/C=C/c3nc4ccccc4[nH]c3=O)C2=O)cc1OC,57.2% (inactive)
16,N#CN=Nc1cc(Cl)c(N=NC#N)cc1Cl,83.8% (active)
17,Cc1ccc(S(=O)(=O)Oc2cc(Cl)c(Cl)cc2Cl)cc1,-6.5% (inactive)
18,c1ccc2c(c1)Oc1cccc3cccc-2c13,67.2% (inactive)
19,O=C(c1ccc(Cl)cc1Cl)C(Cl)Cl,83.8% (active)
20,CC(C)C1=CCC2C(=C1)CCC1C(C)(C(=O)O)CCCC21C (centres undefined) (tested in a mixture with another compound),83.5% (active)

row,SMILES,growth inhibition
1,COc1cc(/C=C2\CCc3ccccc3C2=O)cc(OC)c1OC,44.1% (inactive)
2,CC(=O)[O][Bi]([c]1ccccc1)[c]1ccccc1,86% (active)
3,S=C(N/N=C/c1ccccn1)Nc1ccc(Cl)cc1,55.5% (inactive)
4,COc1cc(CC2CC(c3ccc4c(c3)OCO4)OC2=O)cc(OC)c1OC (centres undefined),-10.2% (inactive)
5,CNC1C(OC2C(OC3C(O)C(O)C(N=C(N)N)C(O)C3N=C(N)N)OC(C)C2(O)CO)OC(CO)C(O)C1O (centres undefined),91.3% (active)
6,NNC(=O)CCc1ccc2ccc3ccccc3c2c1,28.1% (inactive)
7,Oc1ccc2ccccc2c1C(c1ccc(Cl)cc1)c1c(O)ccc2ccccc12,68.3% (inactive)
8,CCCCN(CCCC)CCSc1ccc(Cl)cc1,87.3% (active)
9,CCC(C)COC(=O)c1ccc(N=Cc2ccc(C=Nc3ccc(C(=O)OCC(C)CC)cc3)cc2)cc1 (centres undefined),28.8% (inactive)
10,CC1(C)C(=O)OC(n2cc(F)c(=O)[nH]c2=O)C1=O (centres undefined),6.6% (inactive)
11,O=[N+]([O-])CC(SCc1ccccc1)c1ccc2c(c1)OCO2 (centres undefined),90% (active)
12,COc1cc2c(cc1[N+](=O)[O-])C(=O)C(Br)(Br)CCC2,91.2% (active)
13,OCC1OC(OCC(O)C(O)C(O)C(/C=N/Nc2ccccc2)=N/Nc2ccccc2)C(O)C(O)C1O (centres undefined),99.2% (active)
14,COc1ccc(N=C2C(=O)Nc3ccc(Br)cc32)cc1,13.8% (inactive)
15,Cn1c(=O)c2ccccc2c2ccccc21,97% (active)
16,CC[n+]1ccc2c(C)c3[nH]c4ccc(O)cc4c3c(C)c2c1,81.5% (active)
17,CC(=O)ON1C(=O)c2cccc3cccc(c23)C1=O,81.9% (active)
18,COc1ccc2ccc3ccccc3c2c1C=O,49% (inactive)
19,OC1CCCc2c1cc1ccc3cccc4ccc2c1c34 (centres undefined),95.6% (active)

# From PubChem BioAssay (NCI)
